EBV LMP1 NFkB: EBV LMP1-driven NF-kappaB luciferase reporter inhibitors, primary screen, cell-based, luminescence, single point; LMP1-induced NF-kappaB luciferase reporter cells; inhibition, % at 12.5 µM; actives 0.69% (n = 350,000); AID 504558, 2011; in the data active = inhibition above about 41%
TWEAK Fn14 block: inhibitors of TWEAK-Fn14 signaling, primary screen, luciferase reporter cells, uHTS. actives 2% (n = 360,000). TWEAK-stimulated Fn14 reporter cells, luciferase luminescence, 8 h. inhibition, % at 10 µM. AID 1159606, 2016; in the data active = inhibition above about 50%
TROY NFkB inh: inhibitors of TROY-driven NF-kB signaling, primary screen, Q293 LMP1-TROYcd cells, NF-kB luciferase, uHTS; inhibition, % at 10 µM; Q293 LMP1-TROYcd NF-kB luciferase reporter, 4 h; actives 0.98% (n = 360,000);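 active = compounds whose plate-normalised and pattern-corrected inhibition of the luciferase reporter signal at the single screening dose is 50% or more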
LGR2 antag: inhibitors of bursicon-induced LGR2 CRE-luciferase signal, primary screen, cell-based, HEK293, CRE-luciferase reporter, bursicon stimulation; inhibition, % at 9.99 µM; AID 720647, 2013; actives 0.35% (n = 380,000); Drosophila bursicon receptor LGR2 (rickets); bursicon-stimulated, 4 h;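 active = drop in luminescence signal, shown as inhibition above about 50% in the replicate tests, limit read from the data, passing the limit was not always enough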;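 note: agonist challenge used bursicon conditioned medium at about half maximal strength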
TRPM1 prom inh: inhibitors of MITF-dependent TRPM1 promoter reporter, primary screen, cell-based, SK-MEL-5, single point, luciferase. SK-MEL-5 TRPM1 promoter luciferase, 24 h. inhibition, % at 12.5 µM. actives 0.83% (n = 330,000);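 active = mean inhibition across replicates of 60% or more, whatever share of single replicates reaches that level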
MITF act: activators of MITF-driven TRPM1 promoter reporter, primary screen, cell-based, SK-MEL-5, luciferase, single point; SK-MEL-5 TRPM1-promoter luciferase, 24 h; % of positive control, neutral wells = 0; activation, % at 12.5 µM; actives 0.75% (n = 300,000);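 active = mean activation of at least 80% with every replicate also reaching 80%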
Each line names hits and unclear results; the compound was inactive in the other large screens. Most compounds without a hit are left out; they make up all but 3% or so of the library.

O=C1c2ccccc2C(Nc2ccccc2)N1Cc1ccc2c(c1)OCO2 (centres undefined)	none
Cn1ncc([N+](=O)[O-])c1C(=O)Nc1ccc2c(c1)OCCO2	TWEAK Fn14 block 82, TROY NFkB inh 59 (no result: LGR2 antag)
O=C(C[C@H]1C[C@H]2c3cc(NC(=O)CC4CC4)ccc3O[C@H]2[C@@H](CO)O1)NCc1cccnc1	none (no result: EBV LMP1 NFkB, TWEAK Fn14 block, TROY NFkB inh, TRPM1 prom inh, MITF act)
COc1ccc(CN2C[C@H](O)COC[C@@H]3O[C@H](CC(=O)N4CCc5ccccc5C4)CC[C@H]32)cc1	none (no result: EBV LMP1 NFkB, TWEAK Fn14 block, TROY NFkB inh, TRPM1 prom inh, MITF act)
CCN(CC)C(=O)c1cccc(-c2csc(C(C)(O)c3ccc(OC)cc3)n2)c1 (centres undefined)	none (no result: EBV LMP1 NFkB, TRPM1 prom inh, MITF act)
O=C(C1CCCC1)N1CC2(C1)[C@@H](c1ccccc1)[C@@H](CO)N2Cc1cncnc1	none (no result: EBV LMP1 NFkB, TWEAK Fn14 block, TROY NFkB inh, TRPM1 prom inh, MITF act)
CN(C)CCNC(=O)c1cccc2nc3cccc(F)c3nc12	TRPM1 prom inh 76.6
CO[C@H]1CN(C)C(=O)c2cc(NS(=O)(=O)c3ccccc3F)ccc2OC[C@@H](C)NC[C@H]1C	none (no result: EBV LMP1 NFkB, TWEAK Fn14 block, TROY NFkB inh, TRPM1 prom inh, MITF act)
Brc1ccc(OCc2ccccc2)c(CNCc2ccncc2)c1	TROY NFkB inh 52
Cc1nc(-c2coc3cc(OCC(=O)O)ccc3c2=O)cs1	none (no result: LGR2 antag)
Cc1c(C(=O)NCc2ccccn2)oc2ccccc12	none (no result: LGR2 antag)
O=C(Nc1ccccc1Cc1ccccc1)c1ccccc1NS(=O)(=O)c1ccc(Cl)s1	TWEAK Fn14 block 58, TROY NFkB inh 68, LGR2 antag inconclusive
COc1ccc(C(CCN2CCOCC2)c2c(OC)cc(OC)c3c(-c4ccccc4)cc(=O)oc23)cc1 (centres undefined)	none
NC(=O)C1CCN(C2=C(Cl)C(=O)c3ccccc3C2=O)CC1	EBV LMP1 NFkB 78, TRPM1 prom inh 88 (no result: LGR2 antag, MITF act)
C[C@H](CO)N1C[C@H](C)[C@H](CN(C)CC2CC2)OCCCC[C@H](C)Oc2ccc(NC(=O)Nc3ccccc3)cc2C1=O	none (no result: EBV LMP1 NFkB, TWEAK Fn14 block, TROY NFkB inh, TRPM1 prom inh, MITF act)
O=C1C(Cl)=C(N2CCC(C(=O)O)CC2)C(=O)c2ccccc21	none (no result: LGR2 antag)
Brc1ccc(OCc2cn3ccccc3n2)cc1	MITF act 92.9
O=C(CCCn1c(=S)[nH]c2cc3c(cc2c1=O)OCO3)N1CCN(c2ccc(Cl)cc2)CC1	TROY NFkB inh 58.3 (no result: LGR2 antag, MITF act)
C[C@@H]1CN([C@H](C)CO)C(=O)c2ccccc2-c2ccccc2CO[C@H]1CN(C)C(=O)Nc1ccccc1	none (no result: EBV LMP1 NFkB, TWEAK Fn14 block, TROY NFkB inh, TRPM1 prom inh, MITF act)
CCCN1CCC(=O)N([C@H](CSc2ccc(Br)cc2)c2ccccc2)CC1	MITF act 89
COc1cccc(Sc2nc(-c3ccccc3)ncc2S(C)(=O)=O)c1	TWEAK Fn14 block 91, TROY NFkB inh 71 (no result: TRPM1 prom inh, MITF act)
O=C(CSc1ncccc1-c1nc2ccccc2[nH]1)NC1CC1	TWEAK Fn14 block 53, TROY NFkB inh 55 (no result: LGR2 antag)
Nc1nc(-c2cc(-c3ccccc3)no2)cs1	MITF act 88.3
O=C(Nc1ccc(-n2ccc(C(F)(F)F)n2)cc1)c1cccs1	MITF act 123
O=C(N/N=C/c1cn(-c2ccccc2)nc1-c1cccs1)c1ccc(Cl)cc1	TWEAK Fn14 block 54.6
O=C(NCc1ccccc1)c1c(Cl)nc(Cl)c(Cl)c1Cl	EBV LMP1 NFkB 81.0, TWEAK Fn14 block 92.7, TROY NFkB inh 65.7, TRPM1 prom inh 76.9
CCN(CC)C(=O)c1cccc(-c2csc(C(C)(O)c3cccc(OC)c3)n2)c1 (centres undefined)	TWEAK Fn14 block 65 (no result: EBV LMP1 NFkB, TRPM1 prom inh, MITF act)
CCC(COC)Oc1cc(NCc2ccccc2)c2ncn(C(C)C)c2c1 (centres undefined)	LGR2 antag 104.1
NC(N)=N/N=C/c1ccc(OCc2ccccc2)c(OCc2ccccc2)c1	TRPM1 prom inh 82
COc1ccc(C(=O)/C=C/Nc2cc(C)ccn2)cc1	TWEAK Fn14 block 75, LGR2 antag 74 (no result: MITF act)
COc1cc2ccnc(C=O)c2cc1OC	TWEAK Fn14 block 56 (no result: LGR2 antag, TRPM1 prom inh, MITF act)
Cc1ccc(NC(=O)CCN2CCCCC2)cc1	TWEAK Fn14 block 100, TROY NFkB inh 69 (no result: MITF act)
CN(C)c1ccc(/C=C2\SC(=O)N(CCc3nnc(N)s3)C2=O)cc1	EBV LMP1 NFkB 73, TWEAK Fn14 block 94, TROY NFkB inh 77, LGR2 antag 89, TRPM1 prom inh 83
C[C@H]1CN([C@@H](C)CO)C(=O)c2cc(NS(=O)(=O)c3ccccc3)ccc2O[C@H]1CN(C)S(=O)(=O)c1ccc(F)cc1	none (no result: EBV LMP1 NFkB, TWEAK Fn14 block, TROY NFkB inh, TRPM1 prom inh, MITF act)
CC(C)(C)C(=O)NC(NC(=O)C(C)(C)C)c1ccc([N+](=O)[O-])cc1	none
CCNC(=O)C[C@@H]1CC[C@@H]2[C@H](COc3ccc(NC(=O)Nc4c(C)noc4C)cc3C(=O)N2C)O1	none (no result: EBV LMP1 NFkB, TWEAK Fn14 block, TROY NFkB inh, TRPM1 prom inh, MITF act)
CC(C)C(=O)Nc1ccc2c(c1)C(=O)N(C)[C@H]1CC[C@H](CC(=O)NCc3ccccc3)O[C@H]1CO2	none (no result: EBV LMP1 NFkB, TWEAK Fn14 block, TROY NFkB inh, TRPM1 prom inh, MITF act)
C/C=C/c1cnc2c(c1)C(=O)N([C@H](C)CO)C[C@@H](C)[C@H](CN(C)C(=O)c1ccc3c(c1)OCO3)O2	none (no result: EBV LMP1 NFkB, TWEAK Fn14 block, TROY NFkB inh, TRPM1 prom inh, MITF act)
CCCCN(CCCC)S(=O)(=O)c1ccc(NC(=O)c2ccc([N+](=O)[O-])cc2Cl)cc1	TWEAK Fn14 block 63, LGR2 antag inconclusive
CCS(=O)(=O)c1ncc(Cl)c(C(=O)Nc2ccc(S(=O)(=O)N3CCCC(C)C3)cc2)n1 (centres undefined)	TWEAK Fn14 block 96, TROY NFkB inh 85, TRPM1 prom inh 104
O=C(/C=C/c1ccc2c(c1)OCCCO2)c1ccc2ccccc2c1O	TROY NFkB inh 61
C[C@]12CCC(O)CC1=CCC1C2CC[C@]2(C)/C(=N\NC(N)=S)CCC12 (some centres undefined)	TWEAK Fn14 block 93.8
Nn1cnc2c(c1=O)C1(CCCCC1)Cc1ccccc1-2	none
C=C(C)[C@@H]1CCC2(C(=O)O)CC[C@]3(C)[C@H](CC[C@@H]4[C@@]5(C)CCC(=O)C(C)(C)[C@@H]5CC[C@]43C)[C@@H]12 (some centres undefined)	EBV LMP1 NFkB 49, TWEAK Fn14 block 51 (no result: LGR2 antag)
COCc1cc(=O)[nH]c(SCCS(=O)(=O)c2ccc(C)cc2)n1	none
O=C(C[C@H]1C[C@@H]2c3cc(NC(=O)Nc4ccccc4)ccc3O[C@@H]2[C@H](CO)O1)NCc1ccccn1	none (no result: EBV LMP1 NFkB, TWEAK Fn14 block, TROY NFkB inh, TRPM1 prom inh, MITF act)
COc1ccc(-c2cc(C(=O)Nc3ccccc3)on2)cc1	MITF act 101
Fc1ccc(COc2ccccc2CNCc2ccncc2)cc1	none
COc1ncnc2c1NC(=O)CS2	EBV LMP1 NFkB 82
CCc1nc(N2[C@H](C#N)[C@@H](c3ccccc3-c3ccccc3F)[C@@H]2CO)sc1C	none (no result: EBV LMP1 NFkB, TWEAK Fn14 block, TROY NFkB inh, TRPM1 prom inh, MITF act)
Cc1noc(C)c1CSc1nc2ccccc2s1	none (no result: LGR2 antag, MITF act)
COc1ccc(-c2oc3cc(OC(C)=O)cc(OC(C)=O)c3c(=O)c2OC)cc1	none

From PubChem
